# In PubChem BioAssay (NCATS):
# Active and inactive are the calls of the source. The rule behind the calls is not given here.
# Experiment: qHTS assay for small molecule activators of the human pregnane X receptor (PXR) signaling pathway (AID 720659)
# Conditions: DPX-2 HepG2 CYP3A4-luciferase, 24 h; series mostly up to 92.3 µM
row,Compound,outcome
1,O=C(O)c1ccccc1Nc1cccc(C(F)(F)F)c1,inactive
2,CN(C)c1ccc(C(=C2C=CC(=[N+](C)C)C=C2)c2ccccc2)cc1,inactive
3,Nc1cc(-c2ccncc2)c[nH]c1=O,inactive
4,CN1CCC[C@H]1c1cccnc1,inactive
5,O=C1CN(/N=C/c2ccc([N+](=O)[O-])o2)C(=O)N1,inactive
6,C=CCCCCCCCCC(=O)O,inactive
7,Nc1ccc([N+](=O)[O-])cc1O,inactive
8,CN1[C@@H]2CC[C@H]1CC(OC(=O)C(CO)c1ccccc1)C2 (stereo not given in full),inactive
9,S=c1[nH]c2ccccc2s1,inactive
10,CCCCCCCCCCCCCCCC(=O)OC(C)C,inactive
11,Nc1ccc(O)c(C(=O)O)c1,inactive
12,Oc1ccccc1O,inactive
13,NCCO,inactive
14,CCCCCCCCCCCCCCCCCC(=O)O,inactive
15,c1ccc2sc(SSc3nc4ccccc4s3)nc2c1,inactive
16,CN(C)c1ccc(N=NS(=O)(=O)O)cc1,inactive
17,CC1(C)S[C@@H]2[C@H](NC(=O)[C@H](N)c3ccccc3)C(=O)N2[C@H]1C(=O)O,inactive
18,O=C(O)c1cc(O)c(O)c(O)c1,inactive
19,O=C(OCc1ccccc1)c1ccccc1,inactive
20,O=C(O)[C@H](O)[C@@H](O)[C@H](O)[C@H](O)CO,inactive
21,O=C(O)/C=C\C(=O)O,inactive
22,Nc1nc2ccc([N+](=O)[O-])cc2s1,inactive
23,CC(C)OC(=O)c1cc(C(=O)OC(C)C)cc([N+](=O)[O-])c1,inactive
24,CN(C)CCC(c1ccc(Cl)cc1)c1ccccn1 (stereo not given),inactive
25,Nc1ccc(O)c([N+](=O)[O-])c1,inactive
